The text below walks through data of PubChem BioAssay (NCI).

About 83,000 compounds went through this panel and 20% of them were active in at least one assay; those are over-represented in the sample as a whole.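 Step 1: grow cells in 96-well plates. Step 2: add test compound at a single concentration. Step 3: incubate 48 h. Step 4: record percent growth.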 A number with no mark means an inactive call. Calls of active or inactive are those of the source. Rule for the calls: active = growth percent below 10; inactive = the rest.

Holding throughout (test): NCI-60 one-dose screen, 48 h (100 = growth as untreated, 0 = no growth, -100 = all killed)
What all share (conditions): 10 µM unless noted

The subject of assay [1] is DU-145 prostate.
Assay [2] deals with K-562 leukemia.
Assay [3] has as its system MALME-3M melanoma.
Assay [4] deals with MDA-MB-231 breast.
The test system of assay [5] is RXF 393 renal.
Assay [6] relates to SF-268 CNS.
The test system of assay [7] is SF-295 CNS.
Assay [8] concerns SF-539 CNS.
Assay [9] relates to UACC-257 melanoma.
The test system of assay [10] is M14 melanoma.
The test system of assay [11] is HCT-15 colon.
Assay [12] deals with HT29 colon.
Assay [13] relates to SNB-75 CNS.
The subject of assay [14] is SNB-19 CNS.
Assay [15] concerns U251 CNS.
Assay [16] concerns PC-3 prostate.
Assay [17] relates to SK-MEL-5 melanoma.
In assay [18] the test system is UACC-62 melanoma.
Assay [19] concerns LOX IMVI melanoma.
In assay [20] the test system is SK-MEL-28 melanoma.

As for `COc1ccc(/C=C2\COc3ccc(O)c(O)c3C2=O)cc1`, the growth in assay [1] was 19.4%; in assay [2] it was 13.4%; in [3] it was -26.3% (active); in [4], -11.4% (active); in assay [5] it was 2.29% (active); in [6], 2.86% (active). The growth in [7] is 48.5%; in [8], -36.9% (active); in [9], 14.8%; in assay [10], 8.06% (active); in assay [11], -19.4% (active); in [12] it was 42.6%. Also, the growth was 44.4% in assay [13]; 42% in assay [14]; 12.8% in assay [15]; 17.7% in [16]; -1.8% (active) in [17]; 4.68% (active) in assay [18]. Besides, the growth in assay [19] was -63.9% (active); in assay [20], 57.4%.

Turning to `COc1ccc(CC(C#N)c2cc3ccccc3[nH]2)cc1` (stereo not given), the growth is 101% in assay [1]; 80.5% in [2]; 89.3% in assay [3]; 82.3% in assay [4]; 94.1% in assay [5]; 90.7% in assay [6]. The growth in assay [7] was 94.1%; in assay [8], 97.5%; in assay [9], 94.3%; in [10], 84.2%; in [11] it was 91.5%; in assay [12], 96.5%. The growth is 78.2% in [13]; 92.8% in [14]; 89.3% in [15]; 75.6% in [16]; 91.6% in assay [17]; 75% in assay [18]. Further, the growth in assay [19] was 92%; in [20], 95%.

In the case of `Cc1ccc(-c2nc3nc(-c4ccc(F)cc4)nc(N4CCNCC4)c3o2)cc1`, the growth is 41.7% in [1]; -53.1% (active) in [2]; 107% in [3]; -29.1% (active) in assay [4]; 109% in assay [5]; 96.7% in [6]. The growth was 91.6% in [7]; -72.3% (active) in assay [8]; 105% in [9]; -70.9% (active) in assay [10]; -80% (active) in assay [11]; -78.1% (active) in assay [12]. The growth is -2.57% (active) in assay [13]; 40.5% in [14]; -30.9% (active) in [15]; 14.8% in assay [16]; 96.9% in assay [17]; 91.1% in assay [18]. The growth in assay [19] was -92% (active); in assay [20], 114%.

Turning to `O=C(NCCCN1CCOCC1)c1cccc(N2C(=O)/C(=C/c3ccc(F)cc3)SC2=S)c1`, the growth in assay [1] is 101%; in assay [2] it was 96.2%; in assay [3], 90.4%; in [4] it was 88.9%; in assay [5], 94.2%; in assay [6], 94.1%. Besides, the growth in assay [7] is 95.5%; in assay [8] it was 90.6%; in assay [9], 97.2%; in [10] it was 93.8%; in assay [11], 99.8%; in [12] it was 108%. Also, the growth in [13] was 62.5%; in assay [14], 92.8%; in assay [15] it was 100%; in assay [16], 75.3%; in [17] it was 97.3%; in assay [18], 88.4%. For the same compound, the growth in assay [19] is 87.3%; in assay [20] it was 104%.

On to `Cc1ccc(C(C(N)=O)C(C(N)=O)c2ccccc2)cc1` (stereo not given), for which the growth in assay [1] is 111%; in assay [2], 90.9%; in assay [3], 129%; in assay [4], 123%; in [5], 104%; in assay [6], 104%. Also, the growth was 114% in assay [7]; 119% in assay [8]; 102% in assay [9]; 108% in assay [10]; 110% in [11]; 109% in assay [12]. Further, the growth in assay [13] was 114%; in [14] it was 109%; in [15], 104%; in assay [16], 105%; in [17], 117%; in assay [18], 119%. Moreover, the growth in [19] was 108%; in assay [20], 123%.

On to `COc1ccc2c(O)c(/C=C3\N=Nc4ncccc43)oc2c1C[C@H]1CCNC[C@H]1F`, for which the growth in assay [1] was 7.19% (active); in [2], 1.73% (active); in assay [3], -21.6% (active); in assay [4] it was -6.95% (active); in assay [5], -44.4% (active); in assay [6], -5.68% (active). Besides, the growth in [7] was 18.9%; in assay [8], -29.9% (active); in assay [9], -6.32% (active); in assay [10] it was -40.9% (active); in assay [11] it was 7.66% (active); in [12], 5.05% (active). Also, the growth is -61.2% (active) in [13]; 10.4% in [14]; -51% (active) in [15]; -5.49% (active) in [16]; -30.1% (active) in assay [17]; -15.4% (active) in [18]. The growth was -11% (active) in assay [19] and 8.22% (active) in assay [20].

On to `C1=CN2CC(c3ccccc3)=NNC2c2ccccc21` (stereo not given), for which the growth in [1] is 113%; in assay [2] it was 48.6%; in [3], 80.4%; in assay [4] it was 63.4%; in assay [5], 90%; in [6], 106%. Besides, the growth is 104% in [7]; 92.6% in [8]; 97.1% in [9]; 94.1% in assay [10]; 96.6% in assay [11]; 99.4% in [12]. Besides, the growth in [13] was 37.5%; in [14] it was 105%; in [15], 103%; in [16], 81.9%; in assay [17], 92.8%; in [18], 75.5%. Also, the figures for the growth in assay [19] and in assay [20] were 92.8% and 126%, respectively.

On to `Cc1cc2c(O)c(-c3cccc(Cl)c3)c3sc(=O)oc3c2cc1C`, for which the growth in assay [1] was 48.1%; in assay [2] it was 17.2%; in [3] it was 58.4%; in [4], 53.9%; in [5] it was 63.5%; in assay [6] it was 48.7%. For the same compound, the growth in assay [7] was 66%; in assay [8], 54.3%; in [9], 39.6%; in assay [10], 51.9%; in assay [11], 43.2%; in assay [12], 111%. The growth in [13] is 36.1%; in assay [14], 45.4%; in assay [15], 21.9%; in assay [16], 60.9%; in [17], 18.9%; in [18] it was 27%. The growth in assay [19] is 45.1%; in [20] it was 52.2%.
